Assay outcomes from PubChem BioAssay.
A selection: hits, their analogues and other compounds. The true share with any hit is near 10%.
NIH3T3 tox: cytotoxic compounds in NIH 3T3 cells. NIH 3T3 viability, CellTiter-Glo ATP luminescence, 48-72 h. Potency, µM (series often up to 96.7 µM), for inactives: at the top dose activity change, negative = cytotoxicity, actives largely listed as inhibitors. actives 4.3% (n = 94,000); also: nearly all actives have a fitted effect of over 55% in size
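NIH 3T3 cells at 400 cells/well received 23 nL of compound by pintool and were incubated 48 or 72 h at 37 °C. Viability was read as ATP-coupled CellTiter-Glo luminescence.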
HEK cytotox: cytotoxic compounds in HEK 293 cells. actives 6.6% (n = 94,000). AID 1345083. Potency, µM (titrated, usually from 115 µM), for inactives: at the top dose activity change, negative = cytotoxicity, most hits filed as inhibitors. HEK 293 viability, ATP luminescence (CellTiter-Glo), 48-72 h; also: nearly all actives have a fitted effect of over 60% in size
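qHTS cytotoxicity; HEK 293, 250 cells/well; compound pinned; 48 or 72 hr, 37 degree Celsius, 5% CO2, 95% humidity; CellTiter-Glo, 10 min RT; luminescence (ATP).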
FLuc inh: blocks purified firefly luciferase enzyme activity; P08659; purified P. pyralis luciferase, luminescence, biochemical; Potency, µM (titrated, usually from 115 µM), usual class: inhibitors; actives 2.5% (n = 76,000); AID 1347043; also: nearly all actives have a fitted effect of over 65% in size
Target sequence (P08659 whole entry, looked up): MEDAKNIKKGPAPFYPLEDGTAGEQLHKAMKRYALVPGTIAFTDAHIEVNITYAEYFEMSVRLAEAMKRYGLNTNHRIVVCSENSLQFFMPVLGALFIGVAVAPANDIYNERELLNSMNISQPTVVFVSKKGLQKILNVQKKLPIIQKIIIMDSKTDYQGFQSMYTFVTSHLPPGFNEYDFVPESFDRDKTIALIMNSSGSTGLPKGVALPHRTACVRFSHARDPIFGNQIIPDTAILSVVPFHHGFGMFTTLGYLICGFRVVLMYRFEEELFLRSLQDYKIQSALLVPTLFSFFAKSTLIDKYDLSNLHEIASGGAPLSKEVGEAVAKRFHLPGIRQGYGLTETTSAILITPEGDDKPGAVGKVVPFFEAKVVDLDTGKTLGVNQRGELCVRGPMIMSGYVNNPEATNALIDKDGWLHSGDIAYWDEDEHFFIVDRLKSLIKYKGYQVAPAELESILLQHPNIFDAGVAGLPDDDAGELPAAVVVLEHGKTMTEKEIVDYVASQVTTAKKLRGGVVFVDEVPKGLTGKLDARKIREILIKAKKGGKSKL
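Purified P. pyralis luciferase (10nM final) in 50mM Tris acetate pH 7.5, 10mM Mg acetate, 0.01% Tween-20, 0.05% BSA with 10uM D-luciferin and 10uM ATP. Compounds titrated qHTS. Luminescence imaged on CCD.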
GPT2 inh: blocks human glutamate pyruvate transaminase 2; Potency, µM (titrated, usually from 57.7 µM), without a hit: top-dose activity change, negative = inhibition, most hits filed as inhibitors; Recombinant GPT2, coupled pyruvate oxidase/HRP Amplex Red fluorescence; AID 1671188; actives 0.25% (n = 100,000); Q8TD30; also: nearly all actives have a fitted effect of over 60% in size
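Recombinant GPT2 (10ng/uL) with 250uM a-KG and 2mM L-alanine, 30 min at room temperature, in HEPES pH 7.5 buffer. Pyruvate detected by pyruvate oxidase/HRP/Amplex Red fluorescence after 30 min in the dark; AOA (50uM) as positive control.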
hNpr1 antagonist: blocks ANP-stimulated signaling of human Npr1 receptor; HEK293 hNpr1 GloSensor cGMP, ANP-stimulated luminescence; Potency, µM (titrated, usually from 46.3 µM), inactives show at the highest dose activity change, negative = inhibition, actives largely listed as inhibitors; actives 1.6% (n = 76,000); calls by dose curve; also: nearly all actives have a fitted effect of over 60% in size
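HEK293 cells stably expressing human Npr1 and cGMP GloSensor pGS-40F, loaded 2 h with 2% GloSensor reagent, given compound 30 min at room temperature. Luminescence read before and 20 min after 0.1 nM hNppA.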
Numbers without * were called inactive; i = inactive; ? = inconclusive; . = no result shown; [ ] = another dose, or the depositor's remark. Unless noted, calls follow the shape of the dose curve; as a rule, active = well fitted curve in the direction sought with a large enough effect; inconclusive = small, poorly fitted or top-dose-only effect, or another doubt; inactive = no such curve, though single readings can be large; an effect the other way counts as inactive or inconclusive. % is scaled to controls: 0 for no effect and ±100 for the full control effect; potency is read from the fitted curve at half-maximal effect.

SMILES | NIH3T3 tox | HEK cytotox | FLuc inh | GPT2 inh | hNpr1 antagonist
COc1ccc(-c2ccnc(N[C@H]3CO[C@H]4[C@@H]3OC[C@@H]4NS(=O)(=O)c3ccc(NC(C)=O)cc3)n2)cc1 | ? | 39.8µM* | i | 0.1% | ?
COc1ccc(F)cc1-c1ncc2c(n1)OCCN(c1cccc(C(F)(F)F)c1)C2=O | 35.5µM* | ? | i | 0.1%[88.5 µM] | -10.9%[70.6 µM]
COc1ccccc1CN1CC(c2noc(-c3sccc3C)n2)CC1=O (stereo not given) | ? | 39.8µM* | i | i | 7.8%
COc1ccc(CN2C(=O)[C@@H]3C[C@@H](CN3Cc3ccccc3OC)Oc3ccccc32)cc1 | i | i | i | i | -11.6%
CCOCCN1C(=O)COC[C@@H]1[C@H](O)c1ccc(NC(=O)c2cccc(C#N)c2)cc1 | -0.6%[174 µM] | 3.9%[172 µM] | i | -16.7%[88.5 µM] | 5.0%[70.6 µM]
CN(C)C(=O)NC1CCCN(c2ccc3nnc(-c4ccccc4)n3n2)C1 (stereo not given) | 44.7µM* | ? | . | . | .
C#C[C@]1(O)CC[C@@H]2[C@@H]3CCC4=CC(=O)CC[C@@H]4[C@H]3CC[C@@]21CC | . | . | . | i | .
O=C1N(CCc2ccccc2)CCOC12CCN([S+](=O)([O-])c1cccnc1)CC2 | 25.1µM* | -23.4%[172 µM] | i | -8.6%[88.5 µM] | 5.7%[70.6 µM]
O=C(COc1ccccc1)NC[C@H]1COCc2nc3cc(F)ccc3n21 | ? | 79.4µM* | i | -0.2%[88.5 µM] | ?
Cc1ccc(Nc2ccnc(N3CCC(C(=O)NCCCc4ccccc4)CC3)n2)cc1 | 12.6µM* | ? | . | i | .
O=C(N[C@@H]1C[C@H](Cn2cc(C3CC3)nn2)[C@@H](O)[C@H]1O)c1cnccn1 | i | 3.2%[172 µM] | i | i | 0.8%[70.6 µM]
COc1ccc(-c2cc(-c3ccc(F)cc3)cn3cncc23)cc1 | ? | 100µM* | ? | -2.8%[88.5 µM] | 0.0%[70.6 µM]
COc1cncc(Nc2cnc3ccc(-c4ccc(OC)c(OC)c4)nn23)c1 | 20µM* | 63.1µM* | i | -3.5%[88.5 µM] | -12.4%[70.6 µM]
COc1ccccc1CC(=O)N1CCC(n2cc(-c3nc(-c4ccccc4)no3)nn2)CC1 | -18.1% | -1.6% | i | i | -0.1%
CC(C)CN(CC1CN(C(=O)COc2ccccc2)CCO1)C(=O)c1ccc(F)cc1 (stereo not given) | -23.5% | ? | i | i | -12.3%
O=C1NC2(CCN(Cc3ccccc3C(F)(F)F)CC2)Oc2ccccc21 | ? | 39.8µM* | i | 4.3% | 2.8%
c1ccc(-c2ccc3ncc(Nc4ncccn4)n3n2)cc1 | ? | ? | i | i | 0.8%[70.6 µM]
CC(=O)N1CCCN(CC[C@H]2CN(C(=O)c3ccc(C(F)(F)F)cc3)CC[C@H]2CC(=O)O)CC1 | 3.9% | 1.5% | i | -3.8% | 3.8%
COc1ccc(Nc2cnc3ccc(-c4ccccc4)nn23)cc1 | ? | 70.8µM* | ? | i | -12.1%[70.6 µM]
CC(C)(C)c1ccc(CN2CC3(COCC2=O)CN(c2ccccc2)C3)cc1 | 79.4µM* | ? | i | -3.4%[88.5 µM] | -1.5%[70.6 µM]
COc1ccc(CN2CCC(C3CCNC3)CC2)c(OC)c1 (stereo not given) | -10.4% | -1.8% | i | i | 5.9%
O=C(NC1CCCCC1)N1Cc2[nH]cnc2C[C@H]1c1nc(-c2ccccc2)no1 | 28.2µM* | ? | 44.7µM* | 3.2%[88.5 µM] | -15.7%[70.6 µM]
O=C(c1cccc(Cl)c1)N1CCN(CCCn2nc3n(c2=O)CCCC3)CC1 | -25.3% | -2.2% | . | . | .
CC(C)=CCC1(CO)CCCN(Cc2[nH]c3ccc(F)cc3c2C)C1 (stereo not given) | 22.4µM* | 20µM* | i | -8.4% | -20.0%
CC(=O)NC1(C)CCCN(Cc2cccc(-c3ccc4c(ccn4C)c3)c2)C1 (stereo not given) | 79.4µM* | 56.2µM* | ? | i | ?
COc1ccc(CNC(=O)CNC(=O)c2cccc(-c3ccc(SC)cc3)c2)cc1OC | ? | 31.6µM* | . | -1.9% | .
O=C(c1ccc(C(F)(F)F)cc1)N1CCC2(CN[S+](=O)([O-])c3cccnc3O2)C1 (stereo not given) | 0.2% | i | . | -7.2% | .
